Assay outcomes as filed in PubChem BioAssay.
D3 antag – qHTS of D3 Dopamine Receptor Antagonist: qHTS. D3R cells, DiscoveRx beta-arrestin luminescence, antagonist mode; active compounds read low. max response, negative = inhibition, %. hit rate 2.5% among 360,000. AID 652054, 2013; in the data active = max response below about -50%; inconclusive = no clear call, values can overlap the other calls; note: % is set by controls: 0 for no effect and ±100 for the full control effect
Target sequence (P35462 whole entry, looked up): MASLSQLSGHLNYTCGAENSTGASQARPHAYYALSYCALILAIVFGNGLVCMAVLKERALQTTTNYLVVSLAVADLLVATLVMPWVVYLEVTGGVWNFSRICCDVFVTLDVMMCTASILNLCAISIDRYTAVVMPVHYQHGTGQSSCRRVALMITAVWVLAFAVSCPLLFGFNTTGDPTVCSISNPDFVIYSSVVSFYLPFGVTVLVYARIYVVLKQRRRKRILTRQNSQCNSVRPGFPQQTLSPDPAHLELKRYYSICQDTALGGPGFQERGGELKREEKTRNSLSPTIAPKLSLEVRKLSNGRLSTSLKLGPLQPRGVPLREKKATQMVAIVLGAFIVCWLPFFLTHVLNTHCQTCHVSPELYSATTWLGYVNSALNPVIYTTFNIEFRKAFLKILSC
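Cells expressing the human receptor were seeded at 1500 cells/well, incubated overnight at 37 degrees C in 5% CO2, then exposed to library compounds with dopamine controls for 90 minutes at 37 degrees C before luminescent detection.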
uPA surface inh – qHTS for Inhibitors of Cell Surface uPA Generation; cell surface uPA generation assay, qHTS; Potency, µM (titrated, usually from 38.3 µM), for inactives: top-dose activity change, negative = inhibition, actives largely listed as inhibitors; hit rate 0.31% among 330,000; active = well fitted inhibition curve with a large enough effect; inconclusive = small, poorly fitted or top-dose-only effect; inactive = no such curve, though single readings can be large or run the other way; tested in mouse RAW 264.7 cells; note: potency is the fitted concentration of half-maximal effect; % is set by controls: 0 for no effect and ±100 for the full control effect; nearly all actives have a fitted effect of over 55% in size
RGS4 inhibitor – Inhibitors of Regulator of G Protein Signaling (RGS) 4: qHTS. Regulator of G-protein signaling 4 (Homo sapiens), P49798. Transcreener GDP fluorescence polarization, RGS4-accelerated GTP hydrolysis. Potency, µM (series often up to 114 µM), for the others: at the highest dose activity change, negative = inhibition, usual class: inhibitors. hit rate 0.039% among 390,000; active = well fitted inhibition curve with a large enough effect; inconclusive = small, poorly fitted or top-dose-only effect; inactive = no such curve, though single readings can be large or run the other way; note: potency is the fitted concentration of half-maximal effect; % is set by controls: 0 for no effect and ±100 for the full control effect; nearly all actives have a fitted effect of over 75% in size
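MLSMR compounds (23 nl, pin-transferred) preincubated 10 min at room temperature with a 500nM (2x) first reagent, then RGS4 at 900nM (2x) plus Transcreener GDP mix added; fluorescence polarization (620/688 nm) read before and after 90 min at 30 °C.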
D3 ag – qHTS of D3 Dopamine Receptor Agonist: qHTS; D(3) dopamine receptor (Homo sapiens), P35462; D3R DiscoveRx beta-arrestin cells, luminescence, 90 min; max activation, %; hit rate 0.58% among 410,000; AID 652048, 2013; in the data active = max activation above about 30%; note: 0% is about no effect
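Agonist mode: compounds and dopamine controls were applied to plated cells for 90 min at 37 degrees C after an overnight attachment at 1500 cells/well. Luminescent read-out followed 30 - 60 minutes at room temperature with DiscoveRx detection reagent.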
An asterisk follows results filed as active; ? = inconclusive; . = no result given. Sampled rows, rich in hits. Any-hit rate of the full collection: about 3.1%.

SMILES	D3 antag	uPA surface inh	RGS4 inhibitor	D3 ag
Cn1c(CC(=O)Nc2ccccc2)cc2ccccc21	-8	4.5µM*	18%	3
COC(=O)c1ccc(/C=N/NC(=O)c2ccccc2Cl)cc1	-11	-5%	31%	-2
COc1cccc2c1cc1c(=O)n(CC(=O)N3CCN(c4cccc(C)c4C)CC3)nc(C)n12	1	2%	?	71*
Cc1cc(C(=O)Cn2ncc(Cl)c(Cl)c2=O)c(C)n1CC(F)(F)F	-59*	-8%	-5%	-9
CSCCC(=O)N(C)CC1CCN(CCc2cccc(C(F)(F)F)c2)CC1	-7	-1%	-14%	-16
CCOC(=O)[C@@H](N)CS	.	.	.	-29
COC(=O)c1cc2sccc2n1CC(=O)Nc1ccc(C)cc1C	.	.	27%	8
O=C(NC1CCCC1)C1c2ccccc2OCC(=O)N1Cc1ccccn1 (configuration not stated)	-58*	.	.	-16
COc1ccc(NC(=O)/C(Cl)=C(/Cl)S(=O)(=O)Cc2ccc(C)cc2)cn1	-77*	-10%	?	-7
COc1ccccc1C1CCN(Cc2ccccc2Cl)CC1	-75*	4%	13%	-42
COc1ccc(Cc2n[nH]c(=S)o2)cc1	-20	2%	0%	-6
O=C(CSc1nc2ccccc2nc1Cc1ccc(Cl)cc1)N1CCCCC1	.	.	14%	-5
COC(=O)c1ccccc1NC(=O)Cn1c(=O)n(CCCC(=O)NCCc2ccc(OC)c(OC)c2)c(=O)c2ccccc21	.	.	-11%	1
O=C(Nc1ccc2nc3n(c(=O)c2c1)CCCCC3)c1c(F)ccc([N+](=O)[O-])c1F	-59*	17%	?	-6
CC(C)N1C/C(=C/c2cccnc2)C(=O)/C(=C/c2cccnc2)C1	?	?	-38%	7
CC(=O)c1ccc(NC(=O)c2nn(C)c3c2COc2ccccc2-3)cc1	.	.	4%	3
CN1CCN(CCOCCOc2ccc(Br)cc2Cl)CC1	-61*	11%	13%	-20
COC(=O)N1CC=CC1(C)C(=O)NCc1cc(F)cc(C(F)(F)F)c1 (configuration not stated)	-29	7.9µM*	-9%	2
COc1ccccc1N(C)S(=O)(=O)c1ccc(Cl)c(C(=O)Nc2cccc(C)n2)c1	3	5%	18%	3
Brc1cccc(OCCCCN2CCCCC2)c1	-92*	-12%	3%	-29
Cc1cc2oc(=O)cc(CN3CCC(C)CC3)c2cc1C	-72*	-10%	2%	-12
Cc1ccc(NC(=O)c2sc3nc(-c4ccc(F)cc4)cn3c2C)c(C)c1	.	.	26%	7
CCOC(=O)C1=C(CS(=O)(=O)c2ccc(F)c(C)c2)NC(=O)NC1c1ccccc1OC (configuration not stated)	.	.	20%	-8
CCCCn1nnnc1SCC(=O)NCc1ccccc1	-55*	2%	19%	-3
CN(C)c1ccc(NC(=S)c2ccc3ccccc3n2)cc1	-51*	5%	-9%	-6
C[C@@H]1CN([C@H](C)CO)C(=O)CCCn2nncc2CO[C@@H]1CN(C)C(=O)Nc1ccc2c(c1)OCO2	-60*	.	.	-10
Cc1cc(C)cc(NC(=O)[C@H](NC(=O)[C@@H]2Cc3ccccc3CN2)c2ccccc2)c1	-108*	0%	17%	-25
COc1ccc(-c2coc3c(C(=O)Nc4cccnc4)cccc23)c(C)c1	6	.	.	0
CCOC(=O)c1sc2ccccc2c1S(=O)(=O)NCc1ccccc1OC	.	.	-18%	-2
